Data published in PubChem BioAssay (Tox21).
Records with an inconclusive call do not appear. Where a call stands in place of a potency, no number is given. Calls of active or inactive are those of the source. Unless noted, the call rests on the fitted dose curve; in most records, active means well fitted cell-killing curve with a large enough effect in the repeat runs; inconclusive means weak or mixed curves; inactive means no such curve, though single readings can be large or run the other way.

Target: Peroxisome proliferator-activated receptor delta (Homo sapiens) (UniProt Q03181)
Sequence (Q03181 whole entry, looked up): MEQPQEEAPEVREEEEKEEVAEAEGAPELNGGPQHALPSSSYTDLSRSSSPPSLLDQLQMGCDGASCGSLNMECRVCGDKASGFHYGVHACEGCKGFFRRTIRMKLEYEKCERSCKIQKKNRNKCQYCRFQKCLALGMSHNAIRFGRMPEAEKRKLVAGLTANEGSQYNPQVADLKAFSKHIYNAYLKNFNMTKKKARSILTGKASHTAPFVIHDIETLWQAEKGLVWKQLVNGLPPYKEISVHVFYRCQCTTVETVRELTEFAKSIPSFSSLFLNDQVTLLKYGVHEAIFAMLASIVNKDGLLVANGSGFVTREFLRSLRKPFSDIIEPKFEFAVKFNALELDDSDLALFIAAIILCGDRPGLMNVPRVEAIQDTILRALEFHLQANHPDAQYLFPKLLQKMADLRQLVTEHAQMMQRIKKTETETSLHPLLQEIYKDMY
Test: qHTS assay to identify small molecule agonists of the peroxisome proliferator-activated receptor delta (PPARd) signaling pathway (AID 743212; calls by dose curve;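 further: HEK293H cells with PPARd UAS beta-lactamase reporter GeneBLAzer system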; further: potency means the concentration at half of the fitted maximal effect)
Conditions: HEK293H PPARd-UAS-bla, beta-lactamase FRET ratio, 17 h; series mostly up to 62.6 µM
How it was run: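 Beta-lactamase reporter read by fluorescence (LiveBLAzer B/G FRET, 2 h, room temperature). Test agents, in DMSO, incubated at 37 C with PPARd-bla HEK293H cells.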

SMILES	Potency
O=C(O)c1ccncc1	inactive
CC1=C(C)C(=O)C(C(CCCCCC(=O)O)c2ccccc2)=C(C)C1=O (stereo unspecified)	29.8 µM (active)
O=[N+]([O-])c1ccccc1CCO	inactive
O=c1[nH][nH]c2ccccc12	inactive
CCc1c(C)[nH]c2c1C(=O)C(CN1CCOCC1)CC2 (stereo unspecified)	inactive
Cc1nc(C)c(C)nc1C	inactive
CCCCCCCCCCCCN1CCOCC1	inactive
O=Cc1ccc([N+](=O)[O-])cc1	inactive
C=CCCC	inactive
C1CCN(CN2CCCCC2)CC1	inactive
CC(C)=CCC/C(C)=C/C=N/O	inactive
Cc1ccccc1CCO	inactive
OCCCO	inactive

Tested on: not listed separately
Test: qHTS assay to identify small molecule antagonists of the peroxisome proliferator-activated receptor delta (PPARd) signaling pathway - cell viability counter screen (AID 743213); further: nearly all actives have a fitted effect of over 50% in size
Conditions: PPARd-bla HEK293H viability, CellTiter-Glo luminescence, 17 h; series mostly up to 62 µM
How it was run: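 PPARd-bla HEK293H cells were treated with compounds plus agonist L165041 (300 nM final) for 17 h at 37 C. Viability was then read in the same wells by CellTiter-Glo luminescence after 30 min at room temperature.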

SMILES	Potency	viability change, negative = cytotoxic
CC(=O)Nc1cccc(N)c1	inactive	
CC(C)(C)N	inactive	
Cc1cc(C)n(CO)n1	inactive	
O=C(O)CCc1nc2ccccc2[nH]1	inactive	
CC(C)(C)NCC(O)COc1ccc(NC(=O)NC2CCCCC2)cc1 (stereo unspecified)	inactive	
CCCCCCCCCCCCCCCCCCCl		-29.3% [at 6.26 µM] (inactive)
O=C(c1ccc(Cl)cc1)c1ccc(Cl)cc1	inactive	
CCC(C)C1N=C(C)C(C)S1 (stereo unspecified)	inactive	
CC(C)C/C=C(\C=O)c1ccccc1	inactive	
N#Cc1ccc(CC(=O)c2cccc(C(F)(F)F)c2)cc1	inactive	
O=S(=O)(O)c1cc(Cl)c(Cl)cc1Cl	inactive	
CCCc1nc(C)c2c(=O)[nH]c(-c3cc(S(=O)(=O)N4CCN(CC)CC4)ccc3OCC)nn12	inactive	
CS(C)=O	inactive	
CCOc1ccc2c(c1)C(C)CC(C)(C)N2 (stereo unspecified)	inactive	
O=P(c1ccccc1)(c1ccccc1)c1ccccc1	inactive	
CCCC(=O)OCc1ccccc1	inactive	
Cc1ccc(NC=O)c(C)c1	inactive	
CCC1=C(C)CN(C(=O)NCCc2ccc(S(=O)(=O)NC(=O)NC3CCC(C)CC3)cc2)C1=O (stereo unspecified)	inactive	
COc1cc(C)c(Cc2cnc(N)nc2N)cc1OC	inactive	

SMILES	Potency	viability change, negative = cytotoxic
CCCCOC(=O)C(C)Oc1ccc(Oc2ccc(C(F)(F)F)cn2)cc1 (stereo unspecified)	inactive	
C=CC(C)(O)CC/C=C(/C)CCC=C(C)C (stereo unspecified)	inactive	
CC(=O)c1cccnc1	inactive	
CCCCCO	inactive	
O=c1[nH]nc(-c2ccc([N+](=O)[O-])o2)o1	inactive	
Clc1cccc(C(c2ccc3nc[nH]c3c2)n2ccnc2)c1 (stereo unspecified)	inactive	
O=C(O)c1ccncc1	inactive	
CC1=C(C)C(=O)C(C(CCCCCC(=O)O)c2ccccc2)=C(C)C1=O (stereo unspecified)	inactive	
O=[N+]([O-])c1ccccc1CCO	inactive	
O=c1[nH][nH]c2ccccc12	inactive	
CCc1c(C)[nH]c2c1C(=O)C(CN1CCOCC1)CC2 (stereo unspecified)	inactive	
Cc1nc(C)c(C)nc1C	inactive	
CCCCCCCCCCCCN1CCOCC1	inactive	
O=Cc1ccc([N+](=O)[O-])cc1	inactive	
C=CCCC	inactive	
C1CCN(CN2CCCCC2)CC1	inactive	
CC(C)=CCC/C(C)=C/C=N/O	inactive	
Cc1ccccc1CCO	inactive	
OCCCO	inactive	
